The text below walks through data of PubChem BioAssay AID651820 (National Center for Advancing Translational Sciences (NCATS), 2012).

Out of some 340,000 compounds screened, about 12,000 (3.5%) were called active. About 18% were inconclusive and are not listed. Only a selection was taken, and actives are over-represented in it overall. Values without a mark were called inactive. Calls come from the whole dose curve; as a rule, active = well fitted inhibition curve with a large enough effect; inconclusive = small, poorly fitted or top-dose-only effect, or another doubt; inactive = no such curve, though single readings can be large or run the other way.
% is set by controls: 0 for no effect and ±100 for the full control effect; potency is the fitted concentration of half-maximal effect.

The nature of the assay: qHTS Assay for Inhibitors of Hepatitis C Virus (HCV). Particulars: Huh7.5.1 HCVcc-Cre infection, luciferase reporter, 44 h; series mostly up to 41.8 µM; activity change, negative = inhibition: at the top concentration. The essentials: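 Infectious HCV cell culture screen: compound-treated cells (1,000/well, pre-plated 4 h) are infected with HCVcc-Cre at roughly 0.5 moi and grown 44 h. Infection is quantified by luciferase signal after 15 min substrate incubation at room temperature.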
Take `Cc1ccc(S(=O)(=O)N2CCN(c3ncnc4ccccc34)CC2)cc1`: the Potency is 8.91 µM (active).

For the compound `Cc1n[nH]c(=O)c2c(NC(=O)CSc3cc(Cl)ccc3Cl)oc(C)c12`, the “activity change, negative = inhibition” value is 2.48%.

Consider `CCN(CC)S(=O)(=O)c1ccc(CNC(=O)CN2C(=O)NC3(CCc4ccccc43)C2=O)cc1` (stereo unspecified), for which the “activity change, negative = inhibition” value is 8.18%.

As to `CC[C@@]1(C(=O)OC)N[C@H](CN(C)C(C)=O)[C@@H]2C(=O)N(C)C(=O)[C@@H]21`, the “activity change, negative = inhibition” value was 18.4%.

As to `Fc1ccccc1COc1cccc2cccnc12`, the “activity change, negative = inhibition” value was -5.88%.

In the case of `CC1CCCCC12NC(=O)N(CC(=O)OCc1c(F)cccc1Cl)C2=O` (stereo unspecified), the “activity change, negative = inhibition” value was 12.2%.

As to `CC(=O)C[C@H](O)CC(=O)[C@@H]1OC(=O)[C@@H](C)C/C=C\Cc2ccccc21`, the “activity change, negative = inhibition” value was -6.09%.

Consider `S=C(Nc1cccc(Cl)c1)Nc1ccc2cn[nH]c2c1`, for which the “activity change, negative = inhibition” value is 12.4%.

As to `O=C1C(=O)N(c2ccccc2)C(c2ccccc2)C1c1ccccc1` (stereo unspecified), the “activity change, negative = inhibition” value was -16.7%.

With `CC(Sc1nnc(-c2cccs2)n1C1CC1)C(=O)NCC1CCCO1` (stereo unspecified), the “activity change, negative = inhibition” value is 20.4%.

Take `CCOc1cc(C(=O)Nc2ccc(S(=O)(=O)Nc3cnc4ccccc4n3)cc2)cc(OCC)c1OCC`: the “activity change, negative = inhibition” value is 2.89%.

Consider `C=C(C)CNC(=O)c1ccc(OC2CCN(C(=O)COC)CC2)cc1`, for which the “activity change, negative = inhibition” value was 12.3%.

For the compound `COc1ccc(OC)c(-n2c(=S)[nH]c3cc(C(=O)N4CCCCC4)ccc3c2=O)c1`, the “activity change, negative = inhibition” value is 2.37%.

With `CC(=O)Nc1ccc(OCC(O)CN2CCN(c3ccccc3Cl)CC2)cc1` (stereo unspecified), the “activity change, negative = inhibition” value is 3.6%.

For `CCOc1cc(C(=S)N2CCOCC2)ccc1OS(=O)(=O)c1ccc(Br)cc1`, the Potency was 10 µM (active).

For `Nc1c(C(=O)c2cccs2)sc2nsc(SCCN3CCCCC3)c12`, the Potency is 10 µM (active).

As for `CCOc1ccc(C(=O)CCC(=O)Nc2ccncc2)cc1`, the “activity change, negative = inhibition” value is 0.752%.

In the case of `CCc1c(Nc2ccccc2C)nc(N)[nH]c1=O`, the “activity change, negative = inhibition” value is 7.29%.

Turning to `O=S(=O)(O)c1cc2onnc2c2ccccc12`, the “activity change, negative = inhibition” value is 8.72%.

For `CCN1CCN(C(=O)CSc2ccc(C)cc2)CC1`, the “activity change, negative = inhibition” value is 11%.

In the case of `CN(c1ccccc1)S(=O)(=O)c1cccc(NC(=O)Cc2c(F)cccc2Cl)c1`, the Potency was 8.91 µM (active).

With `O=c1ccn([C@@H]2O[C@H](CNS(=O)(=O)c3cc4ccccc4s3)[C@@H](O)[C@H]2O)c(=O)[nH]1`, the “activity change, negative = inhibition” value is 14.9%.

As for `CCC(=O)N1c2ccc(S(=O)(=O)NCc3ccco3)cc2CC1C` (stereo unspecified), the “activity change, negative = inhibition” value is 4.82%.

As to `CCOC(=O)c1c(NC(=O)CSc2nnc(C)c(=O)[nH]2)sc2c1CCC2`, the “activity change, negative = inhibition” value was 2.84%.

Turning to `Cc1ccc(-c2nc(CS(=O)CC(=O)NC3CCCC3)c(C)o2)cc1` (stereo unspecified), the “activity change, negative = inhibition” value was -19.2%.

Consider `Cc1nc(C)c(-c2csc(NCCc3ccccc3)n2)s1`, for which the Potency was 2.82 µM (active).

Take `O=C1CCCN2N=C(SCC(=O)Nc3ccc(Br)cc3)SC2=N1`: the “activity change, negative = inhibition” value is 2.91%.

As to `COc1ccc(-c2cc(C(=O)N/N=C/c3cccnc3)c3ccccc3n2)c(OC)c1`, the “activity change, negative = inhibition” value was -20.3%.

With `COCOc1cc(O)c(C(=O)/C=C/c2ccc(OCOC)c(OCOC)c2)c(OCOC)c1`, the Potency is 7.94 µM (active).

For `Cc1nc(Nc2ccc3c(c2)OCCO3)c2nnn(Cc3ccccc3Cl)c2n1`, the Potency was 10 µM (active).

Take `O=C(Nc1ccc(N2CCN(C(=O)C3CC3)CC2)cc1)c1cccs1`: the “activity change, negative = inhibition” value was -3.63%.

Turning to `O=C1CCC/C=C/C[C@@H](CC(=O)N(CCO)Cc2ccccc2)C(=O)NC[C@H](c2ccccc2)O1`, the “activity change, negative = inhibition” value was 15%.

Turning to `CCc1cccc(CC)c1NC(=S)NCc1ccc2[nH]c(C)cc2c1`, the Potency is 14.1 µM (active).

As to `CC(=O)Oc1ccc(OC(C)=O)c2c1C1C=CC2CC1`, the “activity change, negative = inhibition” value was -24.3%.

As for `COc1ccccc1C(=O)Nc1ccc(Nc2ccccc2)cc1`, the “activity change, negative = inhibition” value is 2.81%.

As for `COc1ccc([C@H]2CC(=O)C=C(/C=C/c3ccc(Cl)cc3)C2)cc1`, the “activity change, negative = inhibition” value is 20.6%.

`CC1=C(C(N)=O)C(c2ccc(Br)cc2)n2ncnc2N1` (stereo unspecified): the “activity change, negative = inhibition” value is 6.56%.

Consider `O=C1OC(Cc2ccccc2)C(c2ccccc2)C1=O` (stereo unspecified), for which the “activity change, negative = inhibition” value is 25.4%.

For the compound `C=CCn1c(=N)n(CC(O)COc2ccc(OC)cc2)c2ccccc21` (stereo unspecified), the Potency is 5.62 µM (active).

Consider `O=C(OCCOc1ccccc1F)c1cc(S(=O)(=O)N2CCOCC2)ccc1F`, for which the “activity change, negative = inhibition” value is -3.68%.

With `COc1ccc(S(=O)(=O)NCc2ccc(C(=O)N3CCC4(CC3)OCCO4)cc2)cc1`, the “activity change, negative = inhibition” value is 17.5%.

Turning to `Nc1ccc2nn(-c3ccc(Cl)cc3)nc2c1`, the “activity change, negative = inhibition” value was -11.2%.

Turning to `COc1cc(S(=O)(=O)N2CCN(C(=O)C3CC3)CC2)ccc1NC(C)=O`, the “activity change, negative = inhibition” value is 10.1%.

As to `COc1ccc(CNC(=O)COC(=O)c2sccc2C)cc1OC`, the “activity change, negative = inhibition” value was -7.13%.

Regarding `Cn1c(=O)c2c(nc(NCc3ccccc3)n2CC(N)=O)n(C)c1=O`, the “activity change, negative = inhibition” value was 9.34%.

Consider `CC(Sc1nncs1)C(=O)NCc1ccc2c(c1)OCO2` (stereo unspecified), for which the “activity change, negative = inhibition” value was 9.22%.

Regarding `CC1CCCCC1NC(=O)Cn1c(=O)cnc2ccccc21` (stereo unspecified), the “activity change, negative = inhibition” value is 10.8%.

As to `COc1ccc2[nH]c3c(c2c1)CCN1C(=O)C(CC(=O)NCCc2ccccn2)C[C@H](C(=O)N2CCOCC2)[C@@]31C` (stereo partly specified), the “activity change, negative = inhibition” value is -4.93%.

In the case of `CCCCn1c(N)c(N(CCC(C)C)C(=O)CC2OC(=O)c3ccccc32)c(=O)[nH]c1=O` (stereo unspecified), the “activity change, negative = inhibition” value is 17.9%.

`O=C(Nc1ccc2ccccc2c1[N+](=O)[O-])c1ccccc1`: the “activity change, negative = inhibition” value was -0.234%.

On to `CC(C)CN1CC(C)C(=O)N(c2ccccc2)C1=S` (stereo unspecified), for which the “activity change, negative = inhibition” value was 2.15%.
